Consider 37 compounds from PubChem BioAssay (NCI).

The nature of experiment [1]: NCI Yeast Anticancer Drug Screen. Data for the rad50 strain (AID 155).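 Note: 0% = growth of vehicle-only cultures of the same strain.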 Particulars: S. cerevisiae rad50 strain growth inhibition; at 50.0 µM; stronger effect = higher value. A digest of the protocol:
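Genetically altered yeast (DNA repair pathway); compound treatment; growth inhibition vs vehicle ctrl.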

A short description of experiment [2]: NCI Yeast Anticancer Drug Screen. Data for the mec2-1 strain (AID 157). The settings on record: S. cerevisiae mec2-1 strain, at 50.0 µM, stronger effect = higher value. A digest of the protocol: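 Using mec2-1 yeast: add compound, measure growth, express inhibition versus vehicle-treated cultures.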
The nature of experiment [3]: NCI Yeast Anticancer Drug Screen. Data for the sgs1 mgt1 strain (AID 161).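 Note: 0% = growth of cultures given vehicle only.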 Particulars: S. cerevisiae sgs1 mgt1 strain, at 50.0 µM, stronger effect = higher value. A digest of the protocol:
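Compounds are added to genetically altered yeast, and growth is compared with cultures given vehicle alone to give percent inhibition.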

A short description of experiment [4]: NCI Yeast Anticancer Drug Screen. Data for the cln2 rad14 strain (AID 165).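 Note: 0% = growth equal to vehicle treated cultures.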 Particulars: S. cerevisiae cln2 rad14 strain, at 50.0 µM, stronger effect = higher value. Summed up: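 Yeast strain cln2 rad14, bearing defects in cell cycle control and DNA repair, serves as the test system; values reflect growth inhibition compared with vehicle.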
A short description of experiment [5]: NCI Yeast Anticancer Drug Screen. Data for the bub3 strain (AID 167). Particulars: S. cerevisiae bub3 mutant strain, at 50.0 µM, stronger effect = higher value. Summed up:
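Yeast carrying a defined mutation is treated with each compound, and growth is compared with that of vehicle-exposed cells to give inhibition.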

Experiment [6] in a line: NCI Yeast Anticancer Drug Screen. Data for the mlh1 rad18 strain (AID 175). Particulars: S. cerevisiae mlh1 rad18 strain growth inhibition; at 50.0 µM; stronger effect = higher value. A digest of the protocol:
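Steps: expose repair-defective yeast to compound; measure growth; express inhibition against vehicle-treated controls.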

Compounds without any hit were thinned out: in the full panel of roughly 79,000, 15% have a hit. Unmarked numbers belong to inactive results. The source made the active and inactive calls. Cut-off read from the data, not from the text of the source: active = growth inhibition above about 70%; inactive = the rest.

For the compound `CCn1c(SCC(=O)N/N=C/c2ccccc2)nc2ccccc2c1=O`, the growth inhibition in experiment [1] is 5.65%; in experiment [2], 6.95%; in experiment [3], 3.8%; in experiment [4] it was -4.55%; in experiment [5], -1.3%; in experiment [6] it was -33.7%.
In the case of `CCOc1ccc2nc(NC(=O)CC(C)=O)sc2c1`, the growth inhibition was -17.6% in experiment [1]; -22% in experiment [2]; -4.3% in experiment [3]; 7.6% in experiment [4]; -17.9% in experiment [5]; 7.35% in experiment [6].
For `CSC(=S)c1ccc(NSc2ccccc2[N+](=O)[O-])cc1`, the growth inhibition in experiment [1] is 7.6%; in experiment [2] it was 23.6%; in experiment [3] it was 46.8%; in experiment [4], 14%; in experiment [5], 20.4%; in experiment [6], 33.8%.
`COc1cc(C2C(Cl)C(=O)N2NC(=O)c2ccc(N)cc2)ccc1O` (configuration not stated): the growth inhibition was 5.15% in experiment [1]; -0.75% in experiment [2]; -25.1% in experiment [3]; -3.8% in experiment [4]; -16.4% in experiment [5]; -8.75% in experiment [6].
For `CC1(C)CC(c2c[nH]c3ccccc23)=CC2=Nc3ccccc3C21O` (configuration not stated), the growth inhibition is -41.9% in experiment [1]; 6.7% in experiment [2]; 3.8% in experiment [3]; 15% in experiment [4]; 2.65% in experiment [5]; 16.7% in experiment [6].
Consider `CC1(C)C(=O)NC(=O)N1CO`, for which the growth inhibition in experiment [1] was 27.1%; in experiment [2], 2.4%; in experiment [3] it was -5.45%; in experiment [4] it was 19.9%; in experiment [5], 14.9%; in experiment [6], 20%.
In the case of `CC(=O)OCC1OC(n2c(Br)nc3c2c(=O)n(C)c(=O)n3C)C(OC(C)=O)C1OC(C)=O` (configuration not stated), the growth inhibition was -19.9% in experiment [1]; -1.3% in experiment [2]; -14.3% in experiment [3]; -7.95% in experiment [4]; -0.95% in experiment [5]; 0.25% in experiment [6].
Consider `COc1cc(CCCOC(=O)/C=C/c2ccc(O)c(O)c2)cc(O)c1O`, for which the growth inhibition is 19.1% in experiment [1]; -18.3% in experiment [2]; 1.05% in experiment [3]; -17.4% in experiment [4]; -0.8% in experiment [5]; -72.4% in experiment [6].
With `COc1ccc(CC(N)C(=O)N2CCCCC2)cc1` (configuration not stated), the growth inhibition in experiment [1] is 8.45%; in experiment [2], 0.8%; in experiment [3], 13.2%; in experiment [4], 8.15%; in experiment [5], 8.4%; in experiment [6], 6.75%.
As for `CN(C(=O)c1ccc(Cl)cc1)C(=S)N1CCN(c2ccccn2)CC1`, the growth inhibition is -66% in experiment [1]; -33.8% in experiment [2]; -36.6% in experiment [3]; -3.7% in experiment [4]; -13.9% in experiment [5]; -43.5% in experiment [6].
Turning to `O=C(NCCCn1ccnc1[N+](=O)[O-])C(=O)NCCCn1ccnc1[N+](=O)[O-]`, the growth inhibition in experiment [1] is 9.3%; in experiment [2], -12.2%; in experiment [3] it was -19.5%; in experiment [4], -8.95%; in experiment [5], -32%; in experiment [6] it was -23.4%.
For `COc1c2c(cc3c1C(=O)Cc1ccc4c(c1CN(C)CC3)OCO4)OCO2`, the growth inhibition was 7.15% in experiment [1]; -3.4% in experiment [2]; -1.15% in experiment [3]; 24.4% in experiment [4]; 8.95% in experiment [5]; 7.25% in experiment [6].
As for `C/C(N=NS(=O)(=O)c1ccc(C)cc1)=C1\C=CC=CN1O`, the growth inhibition in experiment [1] is -15.9%; in experiment [2] it was -14.7%; in experiment [3] it was -6.9%; in experiment [4] it was -1%; in experiment [5], -2.85%; in experiment [6], -11.9%.
As for `NC(CCCNCc1ccccc1)C(=O)O` (configuration not stated), the growth inhibition in experiment [1] is 31.9%; in experiment [2], 6.85%; in experiment [3], 1.65%; in experiment [4], 12.3%; in experiment [5], 36.9%; in experiment [6], 16.3%.
`COc1cc(S(=O)(=O)O)ccc1N=N/C(=N\Nc1ccc(S(=O)(=O)O)cc1OC)C(N)=O`: the growth inhibition in experiment [1] was -42.1%; in experiment [2], 5.55%; in experiment [3], 8.9%; in experiment [4], 18.6%; in experiment [5] it was -1.95%; in experiment [6], 7.7%.
For the compound `COc1ccc(OC)c(NC(=O)c2ccccc2Cl)c1`, the growth inhibition in experiment [1] is -4.85%; in experiment [2], -1.95%; in experiment [3], 16.7%; in experiment [4], -13%; in experiment [5], 48.2%; in experiment [6], -16.8%.
As to `CCN(CC)Cc1cc(C)c(O)c(N=Nc2ccc(-c3ccc(N)c(OC)c3)cc2OC)c1C`, the growth inhibition in experiment [1] is -21.4%; in experiment [2], 12.7%; in experiment [3], -8.05%; in experiment [4], -2.05%; in experiment [5], -6.1%; in experiment [6] it was -21.4%.
As to `CCCCCCCCCCCCCBr`, the growth inhibition is 29.8% in experiment [1]; -0.95% in experiment [2]; 13.2% in experiment [3]; 19.9% in experiment [4]; 18.1% in experiment [5]; 15.8% in experiment [6].
On to `COc1ccc(-c2cc(-c3ccncc3)[nH]c2-c2nccc3ccccc23)cc1`, for which the growth inhibition in experiment [1] is 94.2% (active); in experiment [2] it was 82.7% (active); in experiment [3], 97.3% (active); in experiment [4], 79.5% (active); in experiment [5], 73.7% (active); in experiment [6], 85% (active).
As for `C=CCOC/C=C\CCOCC/C=C/COCC=C` (tested in a mixture with another compound), the growth inhibition was 5% in experiment [1]; 1.3% in experiment [2]; 6.25% in experiment [3]; -13.6% in experiment [4]; 2.45% in experiment [5]; 2.35% in experiment [6].
Consider `CCCCCCCCCCCCSC1=C(OC)C(=O)C(OC)=C(OC)C1=O`, for which the growth inhibition was 33.5% in experiment [1]; 13.8% in experiment [2]; 26.6% in experiment [3]; -5.2% in experiment [4]; -1.35% in experiment [5]; 16.5% in experiment [6].
In the case of `O=C(Cc1nc(-c2ccccc2)cc(=O)n1-c1ccccc1Cl)c1ccncc1`, the growth inhibition in experiment [1] is 32.4%; in experiment [2], 12.5%; in experiment [3], -6.3%; in experiment [4], 21.2%; in experiment [5], -1.2%; in experiment [6], 20.4%.
`CC1(C)C[C@@H]2C1CCC1(C)CC2(O)CC[C@H]1O` (some centres not stated): the growth inhibition is -23.6% in experiment [1]; -35% in experiment [2]; -24.8% in experiment [3]; 14.4% in experiment [4]; 2.3% in experiment [5]; -17.9% in experiment [6].
For the compound `O/N=C/C(=Nc1cccc2ccccc12)NO`, the growth inhibition in experiment [1] is -11.1%; in experiment [2] it was -12.8%; in experiment [3] it was -12.1%; in experiment [4] it was -10.3%; in experiment [5] it was -5.7%; in experiment [6], 13.9%.
As for `O=C(/C=N/O)Nc1cccc(Cl)c1I`, the growth inhibition in experiment [1] is 18.4%; in experiment [2], -5.2%; in experiment [3] it was 30.1%; in experiment [4], 2.95%; in experiment [5], 12.6%; in experiment [6] it was 10.4%.
`O=C(O)Cn1c(=O)ccc2ccccc21`: the growth inhibition in experiment [1] was 4.4%; in experiment [2], -3.25%; in experiment [3] it was -8.55%; in experiment [4] it was -37.7%; in experiment [5] it was -7.7%; in experiment [6] it was 4.9%.
As for `CCOC(C[N+](C)(C)C)OCC`, the growth inhibition was 9.7% in experiment [1]; -25.6% in experiment [2]; 2.4% in experiment [3]; 8% in experiment [4]; 30% in experiment [5]; 0.3% in experiment [6].
`CCCCOc1n[nH]c(=O)c2ccccc12`: the growth inhibition was -2.4% in experiment [1]; -13% in experiment [2]; -3.65% in experiment [3]; -25.4% in experiment [4]; -7.9% in experiment [5]; 8.6% in experiment [6].
With `Cc1nn(CCO)c2nc(N)nc(N)c12`, the growth inhibition was 2.05% in experiment [1]; 3.35% in experiment [2]; -0.4% in experiment [3]; -1.45% in experiment [4]; -6.35% in experiment [5]; -3.2% in experiment [6].
Take `CCCC/C(C)=N/NC(N)=S`: the growth inhibition in experiment [1] was 2.3%; in experiment [2] it was -4.3%; in experiment [3] it was -4.3%; in experiment [4] it was -2.65%; in experiment [5], -15.9%; in experiment [6], 1.9%.
For `CC(C)CCOC(=O)NC(Nc1ccc(F)cc1)(C(F)(F)F)C(F)(F)F`, the growth inhibition is -10.6% in experiment [1]; -15.9% in experiment [2]; -40.5% in experiment [3]; -13.3% in experiment [4]; -5.2% in experiment [5]; -25.9% in experiment [6].
Consider `O=C1CCCC1CC(CN1CCOCC1)Sc1nnnn1-c1ccccc1` (configuration not stated), for which the growth inhibition in experiment [1] was 6.55%; in experiment [2], -3.5%; in experiment [3], 17.1%; in experiment [4] it was -16.6%; in experiment [5], 25.2%; in experiment [6], -45.8%.
For the compound `C(#Cc1ccccc1)/C=C/C(=C\c1ccccc1)c1ccccc1`, the growth inhibition in experiment [1] is 6.6%; in experiment [2] it was 4.9%; in experiment [3], -4.9%; in experiment [4], 11.8%; in experiment [5] it was 20.8%; in experiment [6] it was 33.5%.
As to `CCC(=O)N(C)[C@@H]1Oc2ccc(O)cc2[C@]1(C)c1cc(O)ccc1O`, the growth inhibition was 0.35% in experiment [1]; 2.25% in experiment [2]; 14.8% in experiment [3]; 19.9% in experiment [4]; 6.7% in experiment [5]; 9.95% in experiment [6].
In the case of `CNC(CCc1ccccc1)C(=O)O` (configuration not stated), the growth inhibition in experiment [1] is 1.9%; in experiment [2], -1.25%; in experiment [3], 8.4%; in experiment [4], -7.3%; in experiment [5] it was 4.4%; in experiment [6], 2.7%.
`O=C(O)C(Cc1ccc(O)cc1)N=Cc1nc(-c2ccccc2)oc1O` (configuration not stated): the growth inhibition in experiment [1] is -3.5%; in experiment [2], -3.5%; in experiment [3], 0.25%; in experiment [4], 3%; in experiment [5], -6.5%; in experiment [6], 0.7%.
For `Cc1cc(NS(=O)(=O)c2ccc(NC(=O)c3ccc(Cl)c4c(Nc5ccc(S(=O)(=O)N=C(N)N)cc5)c5ccccc5nc34)cc2)no1`, the growth inhibition was 29.9% in experiment [1]; 42.1% in experiment [2]; 31.6% in experiment [3]; 34.5% in experiment [4]; 26.4% in experiment [5]; 53.5% in experiment [6].
